Laboratory results reported in PubChem BioAssay AID1626 (SRMLSC, 2009).
Hit rate of the full screen: of about 220,000 compounds, about 2,000 (0.91%) were called active. Roughly 2% stayed inconclusive and do not appear here. These entries were drawn from the full list. Results with a measured potency or affinity are listed apart. A number with no mark means an inactive call. Rule as the data show it: inconclusive = inhibition above about 80% without an active follow-up result; inactive = below that; test concentration not stated here.

assay: M. tuberculosis H37Rv growth inhibitors, H37Rv strain (AID 1626); conditions: hits give high values, concentration not given here;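 also: bacteria incubated seven days before Alamar blue readout; 0% = bacteria only wells and 100% = bacteria with antibiotic wells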

Row | Compound | inhibition
1 | CCOc1ccc(NC(=O)CSc2nccn2C)cc1 | -4.59%
2 | Cc1ccc(NC(=O)CSC2=NCCN2)cc1 | -0.03%
3 | CCCCOc1ccc(NC(=O)CN2CCN(C(=O)OCC)CC2)cc1 | -7.38%
4 | COc1cc2c(cc1OC)C(c1ccco1)CC(=O)N2 (centres undefined) | -0.34%
5 | CC(=O)Nc1ccc(/C=C/c2ccc3c([N+](=O)[O-])cccc3n2)cc1 | -0.6%
6 | COc1cc(/C=C/c2ccc3cccc([N+](=O)[O-])c3n2)ccc1OCC(=O)O | 6.21%
7 | Cc1ccc(C(c2sc3nc(C)nn3c2O)N2CCOCC2)cc1 (centres undefined) | -3.42%
8 | CNC(=O)c1[nH]cnc1C(=O)Nc1ccc(OC)cc1 | 5.16%
9 | Cc1ccc(NC(=O)c2nc[nH]c2C(=O)Nc2ccc(C)cc2)cc1 | -0.81%
10 | CCOC(=O)c1ccc(NC(=O)c2nc[nH]c2C(=O)N[C@@H](CC(C)C)C(=O)OCc2ccccc2)cc1 | -7.55%
11 | CNC(=O)c1[nH]cnc1C(=O)Nc1ccc(C)cc1 | 16.9%
12 | COc1ccc(NC(=O)c2nc[nH]c2C(=O)N[C@@H](C)C(=O)OC(C)(C)C)cc1 | 5.92%
13 | CCOC(=O)c1ccc(NC(=O)c2nc[nH]c2C(=O)NC)cc1 | -7.95%
14 | Cc1ccc(CSc2ncnc3ccccc23)cc1 | 5.46%
15 | CCCOc1ccc(C(=O)NCC2OCCc3ccccc32)cc1OC (centres undefined) | -1.65%
16 | CCOC(=O)C1CCCN(C2CC(=O)N(c3cccc(C)c3)C2=O)C1 (centres undefined) | -3.61%
17 | CN(C)c1c(F)cc(C(=O)NCc2ccccc2)cc1F | -11.1%
18 | CN(CC(=O)Nc1ccc(Cl)cc1)CC(=O)Nc1cc(Cl)ccc1C#N | -1.32%
19 | ClCc1csc(N/N=C/c2cccs2)n1 | -4.27%
20 | CNc1nc(OC)nc(N2CCOCC2)n1 | -9.75%
21 | CSc1cccc(CN2CCN(Cc3ccccc3)C(CCO)C2)c1 (centres undefined) | 3.04%
22 | O=C1c2ccccc2S(=O)(=O)c2cc(C(=O)N3CCN(c4ccc(Cl)cn4)CC3)ccc21 | 5.58%
23 | CSc1ncc(-c2ccccc2)cn1 | 2.05%
24 | CSc1nnc(-c2ccccc2)c(-c2ccccc2)n1 | 13.9%
25 | COc1ccccc1-c1ccc(SCc2ccc(F)cc2)nn1 | -3.99%

Row | Compound | inhibition
26 | O=C(O)/C=C/C(=O)Nc1ccc(C(=O)c2ccccc2)cc1 | -9.86%
27 | CCOc1ccc(-c2cn3ccccc3n2)cc1 | 1.22%
28 | CCOC(=O)c1cccc(S(=O)(=O)N(CCO)Cc2cc3cc(OC)ccc3[nH]c2=O)c1 | -6.73%
29 | COc1ccc(NCc2nc3ccccc3n2CCOc2ccccc2)cc1 | 77.4%
30 | Cc1ccc(NCc2nc3ccccc3n2CCOc2ccccc2)cc1 | 4.17%
31 | CC(OC(=O)C1CC1)C(=O)Nc1cc(C(F)(F)F)ccc1Cl (centres undefined) | -2.2%
32 | O=C(OC(c1ccccc1)c1nccc2ccccc12)c1cccc([N+](=O)[O-])c1 (centres undefined) | 2.31%
33 | CC(C)C(OC(=O)c1ccccc1)c1nccc2ccccc12 (centres undefined) | 1.56%
34 | O=C(CC1SC(=Nc2ccccc2)N(CCc2c[nH]c3ccccc23)C1=O)Nc1ccccc1F (centres undefined) | 11.6%
35 | COc1cc(/C=C(\C#N)C(=O)NCC2CCCO2)cc(OC)c1OC (centres undefined) | 2.41%
36 | CCCCCCN1C=CC=C/C1=C/C=C(C#N)C#N | -1.95%
37 | COc1ccc(C(=O)CN2CCOCC2)cc1F | -8.03%
38 | CCCOc1ccc(C(=O)C(CN2CCOCC2)c2ccccc2)cc1 (centres undefined) | 78.9%
39 | COc1ccc(C(O)C(CN2CCOCC2)c2ccccc2)cc1F (centres undefined) | -9.62%
40 | CCCCOc1ccc(C(=O)C(CN2CCOCC2)c2ccccc2)cc1 (centres undefined) | 66.5%
41 | CC(NC1CCCCC1)C(O)C12CC3CC(CC(C3)C1)C2 (centres undefined) | -0.62%
42 | CCn1nc(C(=O)OCC(=O)c2cc(C)n(Cc3cccs3)c2C)c2ccccc2c1=O | -3.97%
43 | CN1CCN(NC(=O)c2cccc(C(F)(F)F)c2)CC1 | -1.25%
44 | CCNc1nc(NC(C)(C)C)nc(N(C#N)CC)n1 | 2.33%
45 | Cc1cccn2c(=O)c(C=Nc3ccccc3)c(NCCO)nc12 | 2.59%
46 | COc1ccc(Nc2nc3c(C)cccn3c(=O)c2C=NCc2ccccc2)cc1 | 10.2%
47 | COc1cc(C(=O)OCC(=O)NC2CCS(=O)(=O)C2)c([N+](=O)[O-])cc1OC (centres undefined) | -0.03%
48 | COC(CC(=O)NNC(=S)Nc1ccc(Cl)cc1)OC | 4.27%
49 | CCOC(=O)C1=C(N)N(c2ccc(N3CCCCC3)cc2)C(=O)C1 | -16.5%
